The campaign covered roughly 310,000 compounds. About 14,000 (4.5%) showed an effect of 50% or more. The effect is printed as a negative number. The entries come from a sample that favours strong results as a whole.
The molecules below were run against human ether-à-go-go-related gene (hERG) potassium channel (human, UniProt Q12809) (assay: primary screen, population patch clamp on CHO cells stably expressing hERG; higher = less effect of the substance).
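Also: peak tail current of the secondary pulse compared with the same well before compound.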

Sequence of human ether-à-go-go-related gene (hERG) potassium channel (Q12809 whole entry, looked up): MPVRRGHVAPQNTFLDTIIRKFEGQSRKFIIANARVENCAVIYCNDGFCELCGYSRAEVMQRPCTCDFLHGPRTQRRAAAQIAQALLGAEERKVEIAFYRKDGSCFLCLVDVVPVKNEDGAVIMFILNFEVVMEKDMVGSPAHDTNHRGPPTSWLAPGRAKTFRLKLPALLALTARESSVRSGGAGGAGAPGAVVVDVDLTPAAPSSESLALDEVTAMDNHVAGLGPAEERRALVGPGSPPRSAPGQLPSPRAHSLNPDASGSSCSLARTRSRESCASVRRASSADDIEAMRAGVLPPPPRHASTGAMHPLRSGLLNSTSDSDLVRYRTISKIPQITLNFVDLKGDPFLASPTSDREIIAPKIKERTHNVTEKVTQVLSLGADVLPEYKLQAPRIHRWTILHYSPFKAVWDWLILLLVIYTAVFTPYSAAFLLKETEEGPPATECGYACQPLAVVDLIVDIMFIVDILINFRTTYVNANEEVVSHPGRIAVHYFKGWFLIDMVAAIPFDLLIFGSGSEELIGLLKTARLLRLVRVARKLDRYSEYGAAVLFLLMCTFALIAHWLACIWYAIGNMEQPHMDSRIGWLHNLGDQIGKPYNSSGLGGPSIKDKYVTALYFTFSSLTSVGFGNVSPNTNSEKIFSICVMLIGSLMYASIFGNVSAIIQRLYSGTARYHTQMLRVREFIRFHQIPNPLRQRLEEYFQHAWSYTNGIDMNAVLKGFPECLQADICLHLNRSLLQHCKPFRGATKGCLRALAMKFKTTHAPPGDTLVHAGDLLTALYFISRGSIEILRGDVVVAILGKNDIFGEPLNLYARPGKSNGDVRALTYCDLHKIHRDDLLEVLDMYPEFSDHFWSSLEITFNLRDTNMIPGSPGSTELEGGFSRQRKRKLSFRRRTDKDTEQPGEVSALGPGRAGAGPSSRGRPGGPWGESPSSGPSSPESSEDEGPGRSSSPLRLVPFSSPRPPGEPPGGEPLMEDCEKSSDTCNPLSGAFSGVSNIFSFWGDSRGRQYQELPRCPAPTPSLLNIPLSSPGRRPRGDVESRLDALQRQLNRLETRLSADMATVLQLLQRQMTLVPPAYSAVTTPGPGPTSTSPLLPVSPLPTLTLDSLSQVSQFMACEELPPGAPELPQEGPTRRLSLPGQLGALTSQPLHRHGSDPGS

Point of comparison: CCOC(=O)c1cc(NC(=O)CNCC(c2ccccc2)N(C)C)cc(C(=O)OCC)c1.O=C(O)C(=O)O (stereo not drawn), “hERG current change (%, negative = inhibition) at 10uM” value -57.7%. Against it:
- O=[N+]([O-])c1ccc(Cl)cc1CNc1ccc(F)c(F)c1 — higher, 0.95%
- COc1ccc(CNC2CCCc3ccccc32)c(OC)c1 (stereo not drawn) — higher, -36.9%
- COc1cc(NC(=O)c2cc([N+](=O)[O-])ccc2NC(=O)CNC2CCCCC2C)cc(OC)c1 (stereo not drawn) — higher, 20.3%
- COc1ccc(CNC2CCCCC2C)c(OC)c1 (stereo not drawn) — higher, -56.9%
- COc1ccc(NC(=O)c2cc([N+](=O)[O-])ccc2NC(=O)CNC2CCCCC2C)c(OC)c1 (stereo not drawn) — lower, -76.3%
- COc1ccc(CC(=O)NC2CCCCCC2)c(OC)c1 — higher, -3.09%
- COc1ccc(NC(=O)c2cc([N+](=O)[O-])ccc2NC(=O)CNCc2ccccn2)c(OC)c1 — higher, 7.29%
- CCOc1ccc(CCNC(=O)COC(=O)c2ccc(C)s2)cc1OCC — higher, 14.6%
- COc1ccc(C2NC(=O)C(C#N)=C(S)N2c2ccc(C)cc2)cc1OC (stereo not drawn) — higher, 18.2%
- Cc1c(C(N)=O)sc2nc(-c3ccccc3)cn12 — higher, 1.01%
- CC(=O)c1ccc(NC(=O)CNCC(c2ccccc2)N(C)C)cc1.O=C(O)C(=O)O (stereo not drawn) — higher, 2.26%
- Cc1ccc(NC(=O)CNCC(c2ccccc2)N(C)C)cc1F.O=C(O)C(=O)O (stereo not drawn) — higher, -38.1%
- COc1ccc(Cl)cc1NC(=O)CNCC(c1ccccc1)N(C)C.O=C(O)C(=O)O (stereo not drawn) — lower, -73.9%
- Cc1ccc(Cl)cc1NC(=O)CNCC(c1ccccc1)N(C)C.O=C(O)C(=O)O (stereo not drawn) — higher, -30.3%
- COc1ccc(Cl)cc1NC(=O)CNC(c1ccccc1)c1ccccc1 — higher, 12.6%
- Cn1c(SCC(=O)N2CCOCC2)nc2c(c1=O)SCC2 — higher, 15.8%
- O=C(c1ccccc1)N1CCC(CC2CC(c3ccc(Cl)cc3)=NO2)(C(=O)NCC2CCCCC2)CC1 (stereo not drawn) — higher, -52%
- O=C(C1CCCC1)N1CCC(CC2CC(c3ccc(Cl)cc3)=NO2)(C(=O)NCC2CCCCC2)CC1 (stereo not drawn) — higher, -24.1%
- O=C(CCCCCBr)N1CCC(CC2CC(c3cccc(Br)c3)=NO2)(C(=O)NCC2CCCCC2)CC1 (stereo not drawn) — lower, -69%
- O=C(C1CCCC1)N1CCC(CC2CC(c3cccc(Br)c3)=NO2)(C(=O)NCC2CCCCC2)CC1 (stereo not drawn) — higher, -49.9%
- CC(C)(C)OC(=O)N1CCC(CC2CC(c3cccc(Br)c3)=NO2)(C(=O)NCC2CCCCC2)CC1 (stereo not drawn) — higher, 13.7%
- O=C(c1ccccc1)N1CCC(CC2CC(c3cccc(Br)c3)=NO2)(C(=O)NCC2CCCCC2)CC1 (stereo not drawn) — higher, -1.49%
- O=C(CCCCCBr)N1CCC(CC2CC(c3ccc(Cl)cc3)=NO2)(C(=O)NCC2CCCCC2)CC1 (stereo not drawn) — lower, -74.6%
- CC1(C(=O)N2CCC(CC3CC(c4ccc(Cl)cc4)=NO3)(C(=O)NCC3CCCCC3)CC2)CC1 (stereo not drawn) — higher, -40.8%
- CC(C)(C)OC(=O)N1CCC(CC2CC(c3ccc(Cl)cc3)=NO2)(C(=O)NCC2CCCCC2)CC1 (stereo not drawn) — higher, -19.5%
- CCOC(=O)c1c(-c2ccc(C)s2)csc1N — higher, 7.8%
- Cc1cccc(/C=C/C(=O)c2cc(Br)ccc(=O)c2O)c1 — higher, 16.7%
- COc1ccc(Oc2ncnc3sccc23)cc1 — higher, 1.8%
- CC#CC(=O)N1CCC(CCC(=O)N(C)Cc2ccccc2)CC1 — higher, -7.72%
- CCc1ccc(NC2=CC(=O)CC(c3ccco3)C2)cc1 (stereo not drawn) — higher, 5.49%
- CCCCCCCNC1=CC(=O)CC(c2ccco2)C1 (stereo not drawn) — lower, -76.9%
- CC(C)CNC1=CC(=O)CC(c2ccco2)C1 (stereo not drawn) — higher, 6.11%
- CCCCCCCNC1=CC(=O)CC(c2ccccc2)C1 (stereo not drawn) — lower, -81.3%
- CN(C)CCCNC1=CC(=O)CC(c2ccccc2)C1 (stereo not drawn) — higher, 3.58%
- CNC1=CC(=O)CC(c2ccccc2)C1 (stereo not drawn) — higher, -1.58%
- COc1cc(S(=O)(=O)NCCN2CCOCC2)ccc1-n1cnnn1 — higher, 17.5%
- O=S(=O)(Nc1ccc2c(c1)OCCO2)c1cccc2nsnc12 — higher, -11.2%
- O=C(O)c1ccc(Cn2cnc3scc(-c4ccccc4)c3c2=O)cc1 — higher, 20.8%
- c1ccc(Cn2c(CNc3nc4ccccc4n3CCN3CCOCC3)nc3ccccc32)cc1 — lower, -84.3%
- Cn1c(CNc2nc3ccccc3n2CCN2CCCCC2)nc2ccccc21 — lower, -65%
- Cn1c(CNc2nc3ccccc3n2C)nc2ccccc21 — higher, -15.2%
- CC(C)n1c(NCc2nc3ccccc3n2C)nc2ccccc21 — higher, -46.4%
- CCN(CC)CCn1c(NCc2nc3ccccc3n2Cc2ccccc2)nc2ccccc21 — higher, -2.44%
- C=CCc1cccc(CNc2nc3ccccc3n2CCN2CCOCC2)c1O — higher, -6.61%
- c1coc(CNc2nc3ccccc3n2CCN2CCOCC2)c1 — higher, -33.2%
- c1ccc(Cn2c(CNc3nc4ccccc4n3CCN3CCCCC3)nc3ccccc32)cc1 — lower, -68.5%
- C#CCOCCOCCOCCNc1nc(N2CCN(C(=O)Cn3cc(CCO)nn3)CC2)nc(N2CCN(C(=O)[C@H]([C@@H](C)O)n3cc(CCCC[NH3+])nn3)CC2)n1.[Cl-] — higher, 12.3%
- CCOC(=O)/C(=N\Nc1ncnc2ccccc12)c1ccc(OC)cc1 — higher, 15%
- COc1ccc(NC(=O)CSC2CC(=O)N(c3ccc4c(c3)OCCO4)C2=O)cc1 (stereo not drawn) — higher, 4.54%
- O=C(c1ccccc1-c1nc(-c2ccc(F)cc2)no1)N1CCCC1 — higher, -30.8%
- Cn1nc(C(=O)Nc2ccc(Cl)c(S(=O)(=O)N3CCOCC3)c2)c2ccccc2c1=O — higher, -9.05%
- O=C(NC1CCS(=O)(=O)C1)N1CCCCC1 (stereo not drawn) — higher, 13.2%
- O=C(NC(=S)N1CCN(c2nc(-c3ccccc3)cs2)CC1)c1cncc(Br)c1 — higher, 17%

— article PMC4336329 (PLoS ONE, 2015)
